About 2,000 (36%) of roughly 5,500 compounds were called active. Another 18% or so got no clear call; they are omitted. Rule as the data show it: active = normalized growth mostly below about 0.91 (no sharp cut-off); inconclusive = no clear call, values can overlap the other calls; inactive = mostly above about 0.92. This is one part of the list.
Assay: chemical genetic growth profiling, strain panel (AID 1159580);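 also: tested at 20 µM; growth read once vehicle control cultures reached saturation at 30 °C; 1 = growth at the plate median or of vehicle wells; lower values mean less growth of the strain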
Details: growth OD

Measured: normalized growth

O=C(O[C@@H]1Cc2c(O)cc(O)cc2O[C@@H]1c1cc(O)c(O)c(O)c1-c1c([C@H]2Oc3cc(O)cc(O)c3C[C@H]2O)cc(O)c(O)c1O)c1cc(O)c(O)c(O)c1
active: S. cerevisiae deletion strains, locus YJL187C, strain SWE1 (second series), stronger effect = lower value 0.0786 | S. cerevisiae deletion strains, locus YKL190W, strain CNB1, stronger effect = lower value 0.0679 | S. cerevisiae deletion strains, locus YKR001C, strain vps1, stronger effect = lower value 0.487 | S. cerevisiae deletion strains, locus YLR039C, strain RIC1, stronger effect = lower value 0.136 | S. cerevisiae deletion strains, locus YLR058C, strain SHM2, stronger effect = lower value 0.0917 | S. cerevisiae deletion strains, locus YLR102C, strain apc9, stronger effect = lower value 0.885 | S. cerevisiae deletion strains, locus YLR262C, strain YPT6, stronger effect = lower value 0.222 | S. cerevisiae deletion strains, locus YLR268W, strain sec22, stronger effect = lower value 0.225 | S. cerevisiae deletion strains, locus YLR330W, strain CHS5, stronger effect = lower value 0.488 | S. cerevisiae deletion strains, locus YLR371W, strain rom2, stronger effect = lower value 0.667 | S. cerevisiae deletion strains, locus YLR418C, strain cdc73, stronger effect = lower value 0.238 | S. cerevisiae deletion strains, locus YML016C, strain PPZ1, stronger effect = lower value 0.0734 | S. cerevisiae deletion strains, locus YML032C, strain rad52, stronger effect = lower value 0.808 | S. cerevisiae deletion strains, locus YML124C, strain tub3, stronger effect = lower value 0.733 | S. cerevisiae deletion strains, locus YMR058W, strain fet3, stronger effect = lower value 0.455 | S. cerevisiae deletion strains, locus YMR223W, strain ubp8, stronger effect = lower value 0.571 | S. cerevisiae deletion strains, locus YMR263W, strain SAP30, stronger effect = lower value 0.386 | S. cerevisiae deletion strains, locus YMR307W, strain GAS1, stronger effect = lower value 0.343 | S. cerevisiae deletion strains, locus YNL067W, strain RPL9B, stronger effect = lower value 0.138 | S. cerevisiae deletion strains, locus YNL128W, strain TEP1, stronger effect = lower value 0.0913 | S. cerevisiae deletion strains, locus YNL153C, strain GIM3, stronger effect = lower value 0.201 | S. cerevisiae deletion strains, locus YNL209W, strain ssb2, stronger effect = lower value 0.822 | S. cerevisiae deletion strains, locus YNL233W, strain BNI4, stronger effect = lower value 0.299 | S. cerevisiae deletion strains, locus YNL307C, strain MCK1, stronger effect = lower value 0.831 | S. cerevisiae deletion strains, locus YNR052C, strain pop2, stronger effect = lower value 0.246 | S. cerevisiae deletion strains, locus YOL006C, strain TOP1, stronger effect = lower value 0.168 | S. cerevisiae deletion strains, locus YOL147C, strain pex11, stronger effect = lower value 0.662 | S. cerevisiae deletion strains, locus YOR061W, strain CKA2, stronger effect = lower value 0.163 | S. cerevisiae deletion strains, locus YOR069W, strain VPS5, stronger effect = lower value 0.128 | S. cerevisiae deletion strains, locus YOR106W, strain vam3, stronger effect = lower value 0.817 | S. cerevisiae deletion strains, locus YOR136W, strain idh2, stronger effect = lower value 0.645 | S. cerevisiae deletion strains, locus YOR144C, strain elg1, stronger effect = lower value 0.774 | S. cerevisiae deletion strains, locus YOR184W, strain ser1, stronger effect = lower value 0.346 | S. cerevisiae deletion strains, locus YOR316C, strain cot1, stronger effect = lower value 0.863 | S. cerevisiae deletion strains, locus YPL051W, strain arl3, stronger effect = lower value 0.822 | S. cerevisiae deletion strains, locus YPR163C, strain tif3, stronger effect = lower value 0.756 | S. cerevisiae deletion strains, locus YPR167C, strain met16, stronger effect = lower value 0.785 | S. cerevisiae deletion strains, strain wtn01, stronger effect = lower value 0.335 | S. cerevisiae strains, strain wild type, stronger effect = lower value 0.0644
inactive: S. cerevisiae deletion strains, locus YJL187C, strain SWE1, stronger effect = lower value 0.981 | S. cerevisiae deletion strains, locus YKL009W, strain mrt4, stronger effect = lower value 1.08 | S. cerevisiae deletion strains, locus YKL068W, stronger effect = lower value 1.03 | S. cerevisiae deletion strains, locus YKL085W, strain MDH1 (second series), stronger effect = lower value 0.994 | S. cerevisiae deletion strains, locus YKL085W, strain MDH1, stronger effect = lower value 0.994 | S. cerevisiae deletion strains, locus YKL160W, strain elf1, stronger effect = lower value 0.968 | S. cerevisiae deletion strains, locus YKR026C, strain gcn3, stronger effect = lower value 1.03 | S. cerevisiae deletion strains, locus YKR091W, strain srl3, stronger effect = lower value 1.02 | S. cerevisiae deletion strains, locus YLL001W, strain dnm1, stronger effect = lower value 0.986 | S. cerevisiae deletion strains, locus YLL026W, stronger effect = lower value 1.03 | S. cerevisiae deletion strains, locus YLL041C, strain sdh2, stronger effect = lower value 1.04 | S. cerevisiae deletion strains, locus YLR027C, strain aat2, stronger effect = lower value 1 | S. cerevisiae deletion strains, locus YLR221C, strain rsa3, stronger effect = lower value 0.989 | S. cerevisiae deletion strains, locus YLR258W, strain gsy2, stronger effect = lower value 1.02 | S. cerevisiae deletion strains, locus YLR262C, strain YPT6 (second series), stronger effect = lower value 0.89 | S. cerevisiae deletion strains, locus YLR320W, strain mms22, stronger effect = lower value 1.01 | S. cerevisiae deletion strains, locus YLR342W, strain FKS1, stronger effect = lower value 0.957 | S. cerevisiae deletion strains, locus YLR357W, strain rsc2, stronger effect = lower value 0.9 | S. cerevisiae deletion strains, locus YLR370C, strain arc18, stronger effect = lower value 1 | S. cerevisiae deletion strains, locus YLR384C, strain iki3, stronger effect = lower value 1.02 | S. cerevisiae deletion strains, locus YML120C, strain ndi1, stronger effect = lower value 1 | S. cerevisiae deletion strains, locus YMR078C, strain ctf18, stronger effect = lower value 0.927 | S. cerevisiae deletion strains, locus YMR125W, strain sto1, stronger effect = lower value 1.04 | S. cerevisiae deletion strains, locus YMR129W, stronger effect = lower value 1.02 | S. cerevisiae deletion strains, locus YMR205C, strain PFK2, stronger effect = lower value 0.978 | S. cerevisiae deletion strains, locus YMR231W, strain pep5, stronger effect = lower value 0.942 | S. cerevisiae deletion strains, locus YNL071W, strain lat1, stronger effect = lower value 1.02 | S. cerevisiae deletion strains, locus YNL248C, strain rpa49, stronger effect = lower value 1.02 | S. cerevisiae deletion strains, locus YNL250W, strain rad50, stronger effect = lower value 0.963 | S. cerevisiae deletion strains, locus YNL271C, strain bni1, stronger effect = lower value 0.974 | S. cerevisiae deletion strains, locus YNL298W, strain CLA4, stronger effect = lower value 1 | S. cerevisiae deletion strains, locus YNL322C, strain KRE1 (second series), stronger effect = lower value 1.03 | S. cerevisiae deletion strains, locus YNR049C, strain mso1, stronger effect = lower value 1.03 | S. cerevisiae deletion strains, locus YOL012C, strain htz1 0.228 | S. cerevisiae deletion strains, locus YOR001W, strain rrp6, stronger effect = lower value 0.981 | S. cerevisiae deletion strains, locus YOR070C, strain gyp1, stronger effect = lower value 0.972 | S. cerevisiae deletion strains, locus YOR080W, strain dia2, stronger effect = lower value 1.02 | S. cerevisiae deletion strains, locus YOR083W, strain WHI5, stronger effect = lower value 0.937 | S. cerevisiae deletion strains, locus YOR265W, strain rbl2, stronger effect = lower value 0.984 | S. cerevisiae deletion strains, locus YOR270C, strain vph1, stronger effect = lower value 0.977 | S. cerevisiae deletion strains, locus YOR290C, strain snf2, stronger effect = lower value 0.989 | S. cerevisiae deletion strains, locus YPL078C, strain atp4, stronger effect = lower value 0.99 | S. cerevisiae deletion strains, locus YPL106C, strain sse1, stronger effect = lower value 0.941 | S. cerevisiae deletion strains, locus YPL240C, strain hsp82, stronger effect = lower value 1 | S. cerevisiae deletion strains, locus YPR119W, strain clb2, stronger effect = lower value 0.981 | S. cerevisiae deletion strains, locus YPR141C, strain kar3, stronger effect = lower value 0.988
